Results published in PubChem BioAssay AID1159580 (chemical genetic matrix, 2015).
About 2,000 (36%) of roughly 5,500 compounds were called active. About 18% were inconclusive and are not listed. No stated cut-off is given here; in the data, active means normalized growth mostly below about 0.91 (no sharp cut-off); inconclusive means no clear call, values can overlap the other calls; inactive means mostly above about 0.92. The list shows a part of the results.

Assay: chemical genetic growth profiling, strain panel (AID 1159580);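 further: tested at 20 µM; growth read once vehicle control cultures reached saturation at 30 °C; 1 = growth at the plate median or of vehicle wells; lower values mean less growth of the strain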
Conditions: growth OD

Measured: normalized growth

CC[C@@]1(O)C[C@H](O[C@H]2C[C@H](N(C)C)[C@H](O)[C@H](C)O2)c2c(cc3c(c2O)C(=O)c2c(O)ccc(O)c2C3=O)[C@H]1C(=O)OC
active: S. cerevisiae deletion strains, locus YJR075W, strain HOC1, hits give low values 0.0948 | S. cerevisiae deletion strains, locus YKR001C, strain vps1, hits give low values 0.0857 | S. cerevisiae deletion strains, locus YLL001W, strain dnm1, hits give low values 0.884 | S. cerevisiae deletion strains, locus YLR039C, strain RIC1, hits give low values 0.113 | S. cerevisiae deletion strains, locus YLR058C, strain SHM2, hits give low values 0.0794 | S. cerevisiae deletion strains, locus YLR102C, strain apc9, hits give low values 0.467 | S. cerevisiae deletion strains, locus YLR221C, strain rsa3, hits give low values 0.877 | S. cerevisiae deletion strains, locus YLR258W, strain gsy2, hits give low values 0.905 | S. cerevisiae deletion strains, locus YLR262C, strain YPT6 (second series), hits give low values 0.701 | S. cerevisiae deletion strains, locus YLR262C, strain YPT6, hits give low values 0.13 | S. cerevisiae deletion strains, locus YLR268W, strain sec22, hits give low values 0.112 | S. cerevisiae deletion strains, locus YLR320W, strain mms22, hits give low values 0.844 | S. cerevisiae deletion strains, locus YLR330W, strain CHS5, hits give low values 0.0655 | S. cerevisiae deletion strains, locus YLR342W, strain FKS1 (second series), hits give low values 0.0959 | S. cerevisiae deletion strains, locus YLR342W, strain FKS1, hits give low values 0.865 | S. cerevisiae deletion strains, locus YLR370C, strain arc18, hits give low values 0.88 | S. cerevisiae deletion strains, locus YLR371W, strain rom2, hits give low values 0.15 | S. cerevisiae deletion strains, locus YLR418C, strain cdc73, hits give low values 0.138 | S. cerevisiae deletion strains, locus YML016C, strain PPZ1, hits give low values 0.0829 | S. cerevisiae deletion strains, locus YML032C, strain rad52, hits give low values 0.121 | S. cerevisiae deletion strains, locus YML124C, strain tub3, hits give low values 0.195 | S. cerevisiae deletion strains, locus YMR058W, strain fet3, hits give low values 0.416 | S. cerevisiae deletion strains, locus YMR078C, strain ctf18, hits give low values 0.147 | S. cerevisiae deletion strains, locus YMR205C, strain PFK2, hits give low values 0.871 | S. cerevisiae deletion strains, locus YMR223W, strain ubp8, hits give low values 0.157 | S. cerevisiae deletion strains, locus YMR263W, strain SAP30, hits give low values 0.377 | S. cerevisiae deletion strains, locus YMR307W, strain GAS1, hits give low values 0.149 | S. cerevisiae deletion strains, locus YNL067W, strain RPL9B, hits give low values 0.0765 | S. cerevisiae deletion strains, locus YNL153C, strain GIM3, hits give low values 0.0856 | S. cerevisiae deletion strains, locus YNL209W, strain ssb2, hits give low values 0.82 | S. cerevisiae deletion strains, locus YNL233W, strain BNI4, hits give low values 0.0884 | S. cerevisiae deletion strains, locus YNL250W, strain rad50, hits give low values 0.738 | S. cerevisiae deletion strains, locus YNL307C, strain MCK1, hits give low values 0.0826 | S. cerevisiae deletion strains, locus YNR052C, strain pop2, hits give low values 0.0986 | S. cerevisiae deletion strains, locus YOL147C, strain pex11, hits give low values 0.13 | S. cerevisiae deletion strains, locus YOR061W, strain CKA2, hits give low values 0.0764 | S. cerevisiae deletion strains, locus YOR069W, strain VPS5, hits give low values 0.0745 | S. cerevisiae deletion strains, locus YOR106W, strain vam3, hits give low values 0.703 | S. cerevisiae deletion strains, locus YOR136W, strain idh2, hits give low values 0.203 | S. cerevisiae deletion strains, locus YOR144C, strain elg1, hits give low values 0.298 | S. cerevisiae deletion strains, locus YOR184W, strain ser1, hits give low values 0.0852 | S. cerevisiae deletion strains, locus YOR265W, strain rbl2, hits give low values 0.899 | S. cerevisiae deletion strains, locus YOR270C, strain vph1, hits give low values 0.656 | S. cerevisiae deletion strains, locus YOR290C, strain snf2, hits give low values 0.711 | S. cerevisiae deletion strains, locus YOR316C, strain cot1, hits give low values 0.21 | S. cerevisiae deletion strains, locus YPL051W, strain arl3, hits give low values 0.756 | S. cerevisiae deletion strains, locus YPL078C, strain atp4, hits give low values 0.867 | S. cerevisiae deletion strains, locus YPL241C, strain CIN2, hits give low values 0.0834 | S. cerevisiae deletion strains, locus YPR119W, strain clb2, hits give low values 0.2 | S. cerevisiae deletion strains, locus YPR163C, strain tif3, hits give low values 0.115 | S. cerevisiae deletion strains, locus YPR167C, strain met16, hits give low values 0.125 | S. cerevisiae deletion strains, strain wtn01, hits give low values 0.0957 | S. cerevisiae strains, strain wild type, hits give low values 0.0706
inactive: S. cerevisiae deletion strains, locus YJR066W, strain TOR1, hits give low values 0.957 | S. cerevisiae deletion strains, locus YKL009W, strain mrt4, hits give low values 0.961 | S. cerevisiae deletion strains, locus YKL068W, hits give low values 0.982 | S. cerevisiae deletion strains, locus YKL085W, strain MDH1 (second series), hits give low values 1 | S. cerevisiae deletion strains, locus YKL085W, strain MDH1, hits give low values 1 | S. cerevisiae deletion strains, locus YKL160W, strain elf1, hits give low values 0.924 | S. cerevisiae deletion strains, locus YKR026C, strain gcn3, hits give low values 0.994 | S. cerevisiae deletion strains, locus YKR091W, strain srl3, hits give low values 0.958 | S. cerevisiae deletion strains, locus YLL026W, hits give low values 0.975 | S. cerevisiae deletion strains, locus YLL041C, strain sdh2, hits give low values 0.935 | S. cerevisiae deletion strains, locus YLR027C, strain aat2, hits give low values 0.975 | S. cerevisiae deletion strains, locus YLR113W, strain HOG1, hits give low values 0.95 | S. cerevisiae deletion strains, locus YLR357W, strain rsc2, hits give low values 0.907 | S. cerevisiae deletion strains, locus YLR384C, strain iki3, hits give low values 0.957 | S. cerevisiae deletion strains, locus YML120C, strain ndi1, hits give low values 1.02 | S. cerevisiae deletion strains, locus YMR125W, strain sto1, hits give low values 1.02 | S. cerevisiae deletion strains, locus YMR129W, hits give low values 0.997 | S. cerevisiae deletion strains, locus YMR231W, strain pep5, hits give low values 1 | S. cerevisiae deletion strains, locus YNL071W, strain lat1, hits give low values 0.951 | S. cerevisiae deletion strains, locus YNL183C, strain NPR1, hits give low values 0.941 | S. cerevisiae deletion strains, locus YNL248C, strain rpa49, hits give low values 0.974 | S. cerevisiae deletion strains, locus YNL271C, strain bni1, hits give low values 0.96 | S. cerevisiae deletion strains, locus YNL298W, strain CLA4, hits give low values 0.98 | S. cerevisiae deletion strains, locus YNL322C, strain KRE1 (second series), hits give low values 0.972 | S. cerevisiae deletion strains, locus YNR049C, strain mso1, hits give low values 0.926 | S. cerevisiae deletion strains, locus YOL012C, strain htz1 0.253 | S. cerevisiae deletion strains, locus YOR001W, strain rrp6, hits give low values 1.01 | S. cerevisiae deletion strains, locus YOR070C, strain gyp1, hits give low values 0.989 | S. cerevisiae deletion strains, locus YOR080W, strain dia2, hits give low values 0.916 | S. cerevisiae deletion strains, locus YOR083W, strain WHI5, hits give low values 0.918 | S. cerevisiae deletion strains, locus YOR231W, strain MKK1, hits give low values 0.975 | S. cerevisiae deletion strains, locus YPL106C, strain sse1, hits give low values 0.909 | S. cerevisiae deletion strains, locus YPL240C, strain hsp82, hits give low values 0.933 | S. cerevisiae deletion strains, locus YPL256C, strain CLN2, hits give low values 0.983 | S. cerevisiae deletion strains, locus YPR141C, strain kar3, hits give low values 0.967
